Screening data: PubChem, Center for Chemical Genomics, University of Michigan
Dicer inh: blocks human Dicer maturation of pre-miR-21 | Q9UPY3 | actives 6% (n = 47,000) | AID 1347074 | cat-ELCCA pre-miR-21 Dicer processing, chemiluminescence; active compounds read high | z-score at 25 µM; in the data active = z-score above about 3, passing the limit was not always enough;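 also: plate controls were vehicle for no effect and no enzyme for full effect; higher signal means more uncleaved substrate so more Dicer inhibition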
Numbers without * were called inactive. The entries come from a sample that favours hits as a whole.

What do the screens show for `CCOC(=O)C1=C(C)Nc2nnnn2C1c1cc(Br)ccc1OCC` (stereo unspecified)?
Dicer inh: 1.53

What do the screens show for `Cc1cc(C)c2nc(NCc3ccccc3O)sc2c1`?
Dicer inh: 2.9

Results for c1ccc(C2Oc3ccccc3C3CC(c4cccnc4)=NN32)cc1 (stereo unspecified) ?
Dicer inh: 0.1

Results for Cc1cccc(OCc2nn3c(-c4ccccc4Cl)nnc3s2)c1 ?
Dicer inh: -1.66

What do the screens show for `CCOc1ccc(N=c2ssc(SC)c2-c2ccccc2)cc1`?
Dicer inh: -0.88

What do the screens show for `N#Cc1c(C(F)(F)F)cc(-c2cccnc2)[nH]c1=O`?
Dicer inh: -0.58

Results for N#Cc1c(N2C(=O)C3CC=C(Cl)CC3C2=O)sc2c1CCCC2 (stereo unspecified) ?
Dicer inh: 1.28

Results for CCC1CCCCN1S(=O)(=O)c1ccc(NC2=NS(=O)(=O)c3ccccc32)cc1 (stereo unspecified) ?
Dicer inh: -1.19

Results for COc1ccc(S(=O)(=O)N=S2CCN(c3ncc(C(F)(F)F)cc3Cl)CC2)cc1 ?
Dicer inh: -0.86

Results for O=C1CC(c2ccccc2)Oc2cc(Cl)ccc21 (stereo unspecified) ?
Dicer inh: -1.55

What do the screens show for `CCOC(=O)C(=CNc1cc(C(F)(F)F)ccc1F)C(=O)OCC`?
Dicer inh: 0.7

How did COC(=O)C1=C(C)NC2=C(C(=O)CC(c3ccccc3)C2)C1c1ccccc1Br (stereo unspecified) do in these assays?
Dicer inh: 7.61*

What do the screens show for `CC(C)(C)c1ccc2c(c1)CN(c1ccc(C(=O)O)cc1)CO2`?
Dicer inh: 3.86*

What do the screens show for `O=C1CC(NCCCN2CCN(c3ccc(F)cc3)CC2)C(=O)N1c1ccc(Cl)cc1` (stereo unspecified)?
Dicer inh: 1.23

Results for O=c1oc2c(Cl)cc(NS(=O)(=O)c3ccc(F)cc3)cc2s1 ?
Dicer inh: 9.74*

What do the screens show for `FC(F)(F)C1=CC(c2ccccc2)=NCCN1`?
Dicer inh: 3.08*

What do the screens show for `O=C(NCc1ccccc1)N1c2ccccc2Sc2ccccc21`?
Dicer inh: -0.87

What do the screens show for `O=C(CSc1nc2ccccc2s1)N1CCc2ccccc21`?
Dicer inh: 1.4

Results for CCOC(=O)COc1ccc2c(-c3ccccc3)cc(=O)oc2c1 ?
Dicer inh: 1.08

How did Cc1nnc(NC(=O)CN2C(=O)COc3ccc(Cl)cc32)s1 do in these assays?
Dicer inh: 2.07

How did COCCNC(=O)c1cc2nc3c(c(C(F)(F)F)n2n1)CCc1ccccc1-3 do in these assays?
Dicer inh: 3.21*

What do the screens show for `CCOCCOC(=O)C1=C(C)NC2=C(C(=O)CCC2)C1c1cccc(Cl)c1` (stereo unspecified)?
Dicer inh: 0.38

Results for COc1cc(C(=O)N2C(C)CCCC2C)cc(OC)c1OC (stereo unspecified) ?
Dicer inh: -0.69

How did Cc1cccc(OCC(O)Cn2c(C)nc3ccccc32)c1 (stereo unspecified) do in these assays?
Dicer inh: -1.07

Results for c1ccc(CN2CCC(Nc3ncnc4sc5c(c34)CCCC5)CC2)cc1 ?
Dicer inh: -1.04

What do the screens show for `COc1ccc(-c2nc3c([nH]2)c(=O)n(C)c(=O)n3C)c(OC)c1`?
Dicer inh: -0.42

Results for O=C1CC(NCCc2c[nH]c3ccc(Cl)cc23)C(=O)N1c1cccc(Cl)c1 (stereo unspecified) ?
Dicer inh: 2.53

Results for O=C(O)c1ncc(C(F)(F)F)cc1Cl ?
Dicer inh: 1.21

What do the screens show for `Cc1cc(OC(=O)c2c(Cl)cccc2Cl)c(Cl)c(C)c1Cl`?
Dicer inh: -0.31

What do the screens show for `COC(=O)/C(C#N)=C/c1ccc(C(F)(F)F)cc1`?
Dicer inh: 7.65

How did Cc1ccc(C(=O)CC(=O)c2ccc(C)cc2O)cc1 do in these assays?
Dicer inh: 3.61*

Results for N#Cc1c(NC(=O)c2ccco2)sc2c1CCCCC2 ?
Dicer inh: 2.56

How did CCOC(=O)C1=C(C)NC2=C(C(=O)CC(C)(C)C2)C1c1ccc(OC(C)=O)cc1 (stereo unspecified) do in these assays?
Dicer inh: 6.84*

How did FC(F)(F)C1=CC(c2ccc(Br)cc2)=NCCN1 do in these assays?
Dicer inh: 3.57*

How did C=CCNC(=O)CSc1nnc(CSc2cccs2)n1C do in these assays?
Dicer inh: 0.48

How did CC(=O)C1=C(O)c2cc(Cl)c(Cl)cc2C1=O do in these assays?
Dicer inh: 0.16

How did O=C1CCC(=O)N1c1nccs1 do in these assays?
Dicer inh: 3.23*

What do the screens show for `O=C1CS/C(=N\N=C\c2c(Cl)cccc2Cl)N1`?
Dicer inh: -0.44

What do the screens show for `CC(C)CC(C(=O)O)N1C(=O)C2CC=C(Cl)CC2C1=O` (stereo unspecified)?
Dicer inh: -0.93

How did Cc1cc2nc(NC3=NCN(Cc4ccco4)CN3)nc(C)c2cc1C do in these assays?
Dicer inh: 2.98

Results for COC(=O)C1=C(C)NC2=C(C(=O)CC(c3ccc(Cl)cc3)C2)C1c1ccc(C)cc1 (stereo unspecified) ?
Dicer inh: 0.95
